Results published in PubChem BioAssay (EPA / NIEHS).
Records with an inconclusive call do not appear. The source made the active and inactive calls. How the source made its calls, unless noted: active means hit-call score of the fitted dose curve at least 0.9, where 1 is the maximum; inactive means score below 0.9.

Assays:
[1] = biological target: Oxysterols receptor LXR-beta (Homo sapiens) (UniProt P55055); assay: ATG_LXRb_TRANS: Attagene TRANS-FACTORIAL HepG2 Assay for human Liver X Receptor beta (LXRb) (AID 2282981; active means hit-call score of the fitted dose curve at least 0.9, where 1 is the maximum); details: HepG2 Attagene TRANS GAL4-LXRb reporter, mRNA
Chain of Oxysterols receptor LXR-beta (Homo sapiens) (P55055 whole entry, looked up, the tested form may be a part): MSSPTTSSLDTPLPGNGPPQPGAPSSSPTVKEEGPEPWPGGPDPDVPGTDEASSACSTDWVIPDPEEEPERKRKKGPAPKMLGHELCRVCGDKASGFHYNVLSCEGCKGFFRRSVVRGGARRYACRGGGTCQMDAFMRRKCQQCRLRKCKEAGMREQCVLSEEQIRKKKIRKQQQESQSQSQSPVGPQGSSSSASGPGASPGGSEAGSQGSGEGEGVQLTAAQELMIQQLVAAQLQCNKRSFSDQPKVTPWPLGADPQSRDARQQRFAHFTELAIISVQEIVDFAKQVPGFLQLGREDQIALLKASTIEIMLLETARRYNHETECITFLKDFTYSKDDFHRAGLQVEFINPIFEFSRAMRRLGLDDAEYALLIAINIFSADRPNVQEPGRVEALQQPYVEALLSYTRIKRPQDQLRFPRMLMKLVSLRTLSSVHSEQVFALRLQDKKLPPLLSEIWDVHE
How it was run: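 In this TRANS format, exogenous chimeric NR-Gal4 protein activity, not endogenous factors, drives reporter expression in transfected human HepG2 cells. Exposure lasted 24 h; reporter mRNA was read by fluorescent capillary electrophoresis.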

[2] = biological target: Hepatocyte nuclear factor 4-alpha (Homo sapiens) (UniProt P41235); assay: ATG_HNF4a_TRANS: Attagene TRANS-FACTORIAL HepG2 Assay for human Hepatocyte Nuclear Factor 4 alpha (HNF4a) (AID 2282982; active means hit-call score of the fitted dose curve at least 0.9, where 1 is the maximum); details: HepG2 HNF4a transactivation reporter, mRNA readout
Chain of Hepatocyte nuclear factor 4-alpha (Homo sapiens) (P41235 whole entry, looked up, the tested form may be a part): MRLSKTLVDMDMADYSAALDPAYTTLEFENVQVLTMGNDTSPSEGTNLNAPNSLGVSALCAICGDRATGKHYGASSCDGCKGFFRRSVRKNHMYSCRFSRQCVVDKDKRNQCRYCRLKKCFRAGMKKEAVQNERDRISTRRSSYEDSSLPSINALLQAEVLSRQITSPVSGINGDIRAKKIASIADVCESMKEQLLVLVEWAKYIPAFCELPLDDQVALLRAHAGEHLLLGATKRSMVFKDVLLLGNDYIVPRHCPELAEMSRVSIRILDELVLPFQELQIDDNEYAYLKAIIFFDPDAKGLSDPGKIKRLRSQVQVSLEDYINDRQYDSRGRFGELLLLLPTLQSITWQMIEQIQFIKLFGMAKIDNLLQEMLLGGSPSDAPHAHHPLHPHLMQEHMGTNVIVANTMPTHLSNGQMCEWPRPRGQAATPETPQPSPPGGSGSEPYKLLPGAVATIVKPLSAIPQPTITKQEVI
How it was run: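 Cells used were human HepG2, transiently carrying GAL4-UAS reporter units read out against exogenous NR-GAL4 chimeras. Reporter transcript levels after 24 h dosing were quantified by fluorescent RT-PCR and capillary electrophoresis.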

[3] = ATG_M_32_TRANS: Attagene TRANS-FACTORIAL HepG2 Assay for M32 Transcription Factor (Internal Marker) (AID 2282984; active means hit-call score of the fitted dose curve at least 0.9, where 1 is the maximum); details: HepG2 Attagene TRANS M32 internal marker reporter
How it was run: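 Human hepatoma HepG2, transient MRTU transfection, 24 h treatment. RNA → RT-PCR → fluorescent primer extension → HpaI digest (2 h, 37 C) → CE. Positive-direction fit vs DMSO.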

[4] = biological target: Nuclear receptor subfamily 4 group A member 2 (Homo sapiens) (UniProt P43354); assay: ATG_NURR1_TRANS: Attagene TRANS-FACTORIAL HepG2 Assay for human Nuclear Receptor Related Protein 1 (NURR1) (AID 2282985; active means hit-call score of the fitted dose curve at least 0.9, where 1 is the maximum); details: HepG2 Attagene TRANS reporter, mRNA readout
Chain of Nuclear receptor subfamily 4 group A member 2 (Homo sapiens) (P43354 whole entry, looked up): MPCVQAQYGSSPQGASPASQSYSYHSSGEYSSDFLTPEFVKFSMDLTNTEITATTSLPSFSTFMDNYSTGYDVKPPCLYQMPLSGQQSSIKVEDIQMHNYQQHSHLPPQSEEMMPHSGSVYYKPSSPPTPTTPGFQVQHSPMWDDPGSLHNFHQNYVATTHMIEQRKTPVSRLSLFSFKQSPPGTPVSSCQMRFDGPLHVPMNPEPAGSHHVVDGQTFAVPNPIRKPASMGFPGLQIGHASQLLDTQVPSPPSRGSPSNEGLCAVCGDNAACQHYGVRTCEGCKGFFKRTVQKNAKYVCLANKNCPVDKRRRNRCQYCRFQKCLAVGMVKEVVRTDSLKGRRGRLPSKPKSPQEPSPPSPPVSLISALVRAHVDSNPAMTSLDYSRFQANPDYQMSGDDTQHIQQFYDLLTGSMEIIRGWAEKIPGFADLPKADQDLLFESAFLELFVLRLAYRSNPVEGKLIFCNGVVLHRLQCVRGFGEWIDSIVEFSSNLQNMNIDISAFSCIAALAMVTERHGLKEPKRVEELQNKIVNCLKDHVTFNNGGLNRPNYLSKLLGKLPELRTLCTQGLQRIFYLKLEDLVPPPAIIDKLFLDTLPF
How it was run: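 After 24 h chemical dosing, total RNA from transiently transfected HepG2 cells was reverse-transcribed and reporter cDNA PCR-amplified, FAM-labelled and analysed by capillary electrophoresis. Activity fitted in positive direction, DMSO as negative control.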

[5] = biological target: Transcriptional activator Myb (Homo sapiens) (UniProt P10242); assay: ATG_Myb_CIS: Attagene CIS-FACTORIAL HepG2 Assay for human Myeloblastosis (Myb) Proto-Oncogene Transcription Factor (AID 2282986); details: HepG2 Attagene CIS-FACTORIAL Myb reporter transcription; actives raise or lower the signal
Chain of Transcriptional activator Myb (Homo sapiens) (P10242 whole entry, looked up): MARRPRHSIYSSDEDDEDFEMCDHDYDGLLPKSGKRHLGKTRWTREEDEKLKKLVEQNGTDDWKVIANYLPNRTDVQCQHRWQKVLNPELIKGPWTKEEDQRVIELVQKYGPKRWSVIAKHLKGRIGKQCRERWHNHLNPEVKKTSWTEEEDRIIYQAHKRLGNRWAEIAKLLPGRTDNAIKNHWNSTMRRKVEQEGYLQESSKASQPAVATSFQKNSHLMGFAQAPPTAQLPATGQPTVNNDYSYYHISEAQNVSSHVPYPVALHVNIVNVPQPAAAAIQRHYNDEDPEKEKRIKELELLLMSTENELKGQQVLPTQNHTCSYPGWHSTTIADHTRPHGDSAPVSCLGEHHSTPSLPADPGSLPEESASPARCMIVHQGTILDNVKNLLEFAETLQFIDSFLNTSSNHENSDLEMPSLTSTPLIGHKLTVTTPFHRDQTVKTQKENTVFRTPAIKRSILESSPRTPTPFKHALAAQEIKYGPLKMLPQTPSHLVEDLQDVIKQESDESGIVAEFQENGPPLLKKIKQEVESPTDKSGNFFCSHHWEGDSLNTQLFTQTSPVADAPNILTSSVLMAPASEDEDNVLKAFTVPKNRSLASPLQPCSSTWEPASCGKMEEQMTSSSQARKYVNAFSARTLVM
How it was run: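 Reporter transcript levels, quantified by fluorescent RT-PCR and capillary electrophoresis, serve as the read-out. Transfected HepG2 cells carrying cis-promoter reporter units are dosed for 24 hours, and curves are fitted bidirectionally against DMSO controls.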

[6] = biological target: Nuclear respiratory factor 1 (Homo sapiens) (UniProt Q16656); assay: ATG_NRF1_CIS: Attagene CIS-FACTORIAL HepG2 Assay for human Nuclear Respiratory Factor 1 (NRF1) Orphan Gene (AID 2282987); details: HepG2 NRF1 cis-element reporter, Attagene multiplex; actives raise or lower the signal
Chain of Nuclear respiratory factor 1 (Homo sapiens) (Q16656 whole entry, looked up): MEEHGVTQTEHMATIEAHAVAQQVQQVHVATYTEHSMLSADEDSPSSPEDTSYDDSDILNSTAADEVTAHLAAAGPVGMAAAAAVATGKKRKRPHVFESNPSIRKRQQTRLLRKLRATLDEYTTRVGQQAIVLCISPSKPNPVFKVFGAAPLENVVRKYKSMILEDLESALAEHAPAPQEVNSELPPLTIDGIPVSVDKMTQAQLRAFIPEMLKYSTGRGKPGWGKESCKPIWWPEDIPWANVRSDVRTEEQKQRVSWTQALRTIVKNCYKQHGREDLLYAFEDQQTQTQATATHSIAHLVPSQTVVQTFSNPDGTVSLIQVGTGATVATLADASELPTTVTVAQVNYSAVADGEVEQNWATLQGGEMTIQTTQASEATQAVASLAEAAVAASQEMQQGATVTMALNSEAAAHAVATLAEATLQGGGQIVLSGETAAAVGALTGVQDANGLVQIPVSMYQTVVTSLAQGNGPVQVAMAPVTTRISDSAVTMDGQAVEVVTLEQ
How it was run: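 Multiplexed cis-reporter assay, HepG2 cells, 24 h treatment. Total RNA → oligo(dT) RT → PCR with reporter-specific primers → 6-FAM primer extension → HpaI cut → CE. Bidirectional fit vs DMSO.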

[7] = ATG_NFI_CIS: Attagene CIS-FACTORIAL HepG2 Assay for human Nuclear Factor I (NFI) (AID 2282989); details: HepG2 cis-regulatory reporter, NFI response element transcription; actives raise or lower the signal
How it was run: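 Endogenous TF activity in HepG2 cells transiently transfected with cis-element-driven multiplexed reporter units, read 24 h after dosing. Reporter mRNA quantified by RT-PCR, 6-FAM labelling, HpaI digestion and capillary electrophoresis; bidirectional fit versus DMSO.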

[8] = biological target: Myc proto-oncogene protein (Homo sapiens) (UniProt P01106); assay: ATG_Myc_CIS: Attagene CIS-FACTORIAL HepG2 Assay for human Myelocytomatosis (Myc) Proto-Oncogene Transcription Factor (AID 2282990); details: HepG2, Attagene cis-reporter transcription factor activity; actives raise or lower the signal
Chain of Myc proto-oncogene protein (Homo sapiens) (P01106 whole entry, looked up): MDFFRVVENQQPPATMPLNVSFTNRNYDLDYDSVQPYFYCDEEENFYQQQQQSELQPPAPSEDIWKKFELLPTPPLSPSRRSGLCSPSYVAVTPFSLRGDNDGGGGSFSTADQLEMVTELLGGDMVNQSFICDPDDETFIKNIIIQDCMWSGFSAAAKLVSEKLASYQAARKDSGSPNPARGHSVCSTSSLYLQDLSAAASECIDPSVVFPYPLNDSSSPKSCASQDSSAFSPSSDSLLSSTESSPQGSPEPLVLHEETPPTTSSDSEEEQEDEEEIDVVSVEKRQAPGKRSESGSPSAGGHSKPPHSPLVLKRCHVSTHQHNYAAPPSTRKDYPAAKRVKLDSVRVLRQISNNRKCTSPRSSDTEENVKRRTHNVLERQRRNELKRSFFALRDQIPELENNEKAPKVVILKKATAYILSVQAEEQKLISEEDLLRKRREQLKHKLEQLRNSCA
How it was run: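 HepG2 cells transiently transfected with multiple cis-promoter-driven reporter transcription units, so endogenous TF activity is read. After 24 h compound exposure, reporter mRNA was quantified by RT-PCR, 6-FAM labelling, HpaI digestion and capillary electrophoresis; bidirectional fit versus DMSO.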

[9] = ATG_NRF2_ARE_CIS: Attagene CIS-FACTORIAL HepG2 Assay for human Nuclear Factor Erythroid 2 Related Factor 2 (NFR2) response to Antioxidant Response Elements (ARE) (AID 2282992); details: HepG2 Attagene ARE/NRF2 reporter, transcription factor activity; actives raise or lower the signal;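 on AC50: reporter mRNA level measured by RT-PCR and capillary electrophoresis fluorescence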
How it was run: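 HepG2 cells transiently transfected with multiplexed cis-element reporter constructs, 24 h after chemical dosing; reporter mRNA quantified by RT-PCR, fluorescent primer extension, HpaI digestion and capillary electrophoresis. Bidirectional fit relative to DMSO.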

[10] = ATG_Oct_MLP_CIS: Attagene CIS-FACTORIAL HepG2 Assay for human Octamer-Binding Transcription Factor (Oct) (AID 2282993); details: HepG2 Attagene cis-factorial Oct reporter, mRNA; actives raise or lower the signal
How it was run: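 HepG2 cells transiently transfected with cis-element-driven reporter transcription units (endogenous TF activity); 24 h compound exposure. Reporter mRNA quantified by RT-PCR, 6-FAM labelling, HpaI digestion and capillary electrophoresis; bidirectional fit versus DMSO baseline.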

[11] = ATG_M_06_TRANS: Attagene TRANS-FACTORIAL HepG2 Assay for M06 Transcription Factor (Internal Marker) (AID 2282983; active means hit-call score of the fitted dose curve at least 0.9, where 1 is the maximum); details: HepG2 Attagene TRANS M06 internal marker reporter
How it was run: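 After a 24 h chemical treatment of transfected HepG2, RNA underwent DNase I treatment, reverse transcription and reporter-specific PCR; labelled, HpaI-digested products were sized by capillary electrophoresis. Signal increase relative to DMSO defined activity.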

[12] = ATG_NF_kB_CIS: Attagene CIS-FACTORIAL HepG2 Assay for human Nuclear Factor Kappa B (NF-kB) (AID 2282991); details: HepG2 Attagene cis-factorial NF-kB reporter mRNA; actives raise or lower the signal
How it was run: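 Transient MRTU transfection of human HepG2 liver cells → 24 h chemical exposure → total RNA, oligo(dT) RT → PCR, 6-FAM primer extension, HpaI digest 2 h 37 C → CE fragment analysis. Bidirectional fitting, DMSO negative control.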

[13] = biological target: Cellular tumor antigen p53 (Homo sapiens) (UniProt P04637); assay: ATG_p53_CIS: Attagene CIS-FACTORIAL HepG2 Assay for human p53 Transcription Factor (AID 2282994); details: HepG2 p53 cis-element reporter, Attagene mRNA; actives raise or lower the signal
Chain of Cellular tumor antigen p53 (Homo sapiens) (P04637 whole entry, looked up): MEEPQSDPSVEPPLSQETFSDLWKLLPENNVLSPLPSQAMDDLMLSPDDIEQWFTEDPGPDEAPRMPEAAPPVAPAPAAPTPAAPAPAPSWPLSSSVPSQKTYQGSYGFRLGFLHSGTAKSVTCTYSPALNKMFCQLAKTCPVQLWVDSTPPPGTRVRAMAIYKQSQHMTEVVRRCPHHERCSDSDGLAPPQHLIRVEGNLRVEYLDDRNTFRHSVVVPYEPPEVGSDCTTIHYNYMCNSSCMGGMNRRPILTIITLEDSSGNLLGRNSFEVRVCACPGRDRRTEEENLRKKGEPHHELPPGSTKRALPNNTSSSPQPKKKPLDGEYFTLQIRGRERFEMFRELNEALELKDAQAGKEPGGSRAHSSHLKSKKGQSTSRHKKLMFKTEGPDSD
How it was run: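 HepG2 cells transiently transfected with cis-regulated multiple reporter transcription units, dosed 24 h. Reporter mRNA measured by RT-PCR, 6-FAM primer extension, HpaI digestion and capillary electrophoresis; bidirectional fit relative to DMSO.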

Measured: AC50

CCC(=O)OCCC(C)CCC=C(C)C (stereo unspecified)
active: [9] 63.9 µM
not listed: [11] | [12] | [13]
inactive: all other assays above

O=C(O)CCCCCCCC(=O)O
not listed: [4] | [13]
inactive: all other assays above

Cc1ccc(S)cc1
active: [13] 65.1 µM
not listed: [4]
inactive: all other assays above

O=C1O[C@@H]2[C@@H](O)[C@H](O)O[C@@H]2[C@H]1O
not listed: [3] | [4] | [6]
inactive: all other assays above

CCC(C(=O)NC(N)=O)c1ccccc1 (stereo unspecified)
not listed: [2] | [4] | [10]
inactive: all other assays above

C=C(C)[C@@H]1CC[C@@H](C)C[C@@H]1O
not listed: [2] | [4] | [7] | [10] | [12]
inactive: all other assays above

OCCCCCO
not listed: [2] | [4] | [12]
inactive: all other assays above

CCCCCC(CO)CCC (stereo unspecified)
not listed: [2] | [3] | [4] | [12]
inactive: all other assays above

CCCCCCCCC
not listed: [4] | [11]
inactive: all other assays above

OCCOc1cccc(OCCO)c1
not listed: [3] | [4] | [13]
inactive: all other assays above
